In the library only some 1.8% were active in any assay of this set; here they are far more common.
KLF5 inh – suppresses KLF5 promoter-driven expression | DLD-1 KLF5 promoter-luciferase reporter, luminescence | inhibition, % at 5 µM | hit rate 0.23% among 290,000 | AID 1700;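 active means inhibition above a per-plate limit of that plate's mean compound inhibition plus 3 SD, cut at about 60% in these data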;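 further: 0% = DMSO wells and 100% = LY294002 at 200 µM; higher means less KLF5 promoter-driven luciferase light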
IEC-6 tox – IEC-6 cytotoxicity, counter-screen for KLF5 inhibitors | luminescence viability | inhibition, % at 5 µM | hit rate 0.78% among 290,000; in the data active means inhibition above about 22%;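 further: 0% = plate median of test compound wells and 100% = cytotoxic reference compound wells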
BaF3 tox – counter-screen for JAK2V617F inhibitors: parental Ba/F3 viability inhibitors; AID 1486; inhibition, % at 5.6 µM; hit rate 1.1% among 220,000; CellTiter-Glo ATP luminescence;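 active means inhibition above a per-campaign cutoff, the mean inhibition of all tested compounds plus 3 SD, cut at about 27% in these data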;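 further: 0% = DMSO wells and 100% = JAK Inhibitor I control wells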
Ba/F3 V617F tox – reduce viability of Ba/F3 cells dependent on JAK2V617F; AID 1446; hit rate 1.1% among 220,000; Ba/F3 EpoR-JAK2V617F viability, ATP luminescence; inhibition, % at 5.6 µM;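 active means inhibition above the campaign mean plus 3 SD over all tested compounds, cut at about 24% in these data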;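 further: cytokine-independent growth of Ba/F3 cells driven by EpoR plus mutant JAK2; 0% = DMSO-treated cells and 100% = JAK inhibitor I control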
APP transl inh – APP translation inhibition; AID 1285; inhibition, % at 2 µM; SH-SY5Y APP 5'UTR-luciferase reporter, luminescence; hit rate 0.82% among 190,000;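 active means inhibition above a set limit, derived from the sample mean plus 3 SD, cut at about 45% in these data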
* hit, by the source's call; . = no result given.

SMILES | KLF5 inh | IEC-6 tox | BaF3 tox | Ba/F3 V617F tox | APP transl inh
CCCC(=O)OCCNc1cc(Sc2nccn2C)c2nonc2c1[N+](=O)[O-] | -6 | 0 | 3 | -1 | 75*
Oc1ccccc1-c1cc(C(F)(F)C(F)F)nc(-c2ccccc2)n1 | 1 | -8 | 0 | -1 | -1
CCCC(=O)NC(=S)Nc1cccc(-c2nc3ncccc3o2)c1 | -26 | 0 | 79* | -1 | -20
CC(=O)c1ccc(S(=O)(=O)Nc2ccc(-c3cn4c(n3)SCC4)cc2)cc1 | -18 | -5 | 4 | 1 | -18
C/C(Cl)=C\Cn1c(O)c(N=NC(N)=S)c2cc(Br)ccc21 | -8 | 30* | 4 | 4 | 31
C[C@@H](NC(=O)[C@@H]1Cc2ccccc2CN1C(=O)OC(C)(C)C)C(=O)NC1CCCCC1 | -16 | 8 | . | . | .
O=C(NNc1ccnc2cc(Cl)ccc12)C1CCCCC1 | -22 | 10 | 36* | 25* | 18
COC(=O)c1cc(Br)ccc1NC(=O)Nc1ccc(C)cc1 | -41 | 1 | 34* | 4 | 9
O=C1CC(=O)N(CCc2ccccc2)C(=O)N1CCc1ccccc1 | -49 | -1 | 5 | 1 | 9
COC(=O)C1C(=O)c2c([nH]c(C(=O)OC3CCCC3)c2C)CC1C (stereo not drawn) | -120 | 3 | 0 | 0 | -109
C=CCNC(=O)c1onc(CSc2ccc(Cl)cc2)c1C(=O)O | -42 | 2 | 35* | 49* | -9
Oc1ccc(CN2CCCCC2)c2cccnc12 | 14 | 2 | 62* | 86* | 88*
COc1cc(CNCc2ccccc2Cl)ccc1OCC(=O)NC1CCCCC1 | -15 | -4 | . | . | .
Cc1ccc(CCC(=O)Nc2ncc(Cc3cccc(Cl)c3Cl)s2)o1 | 5 | -2 | 0 | 0 | 96*
Cc1ccc(NS(=O)(=O)c2cc(OCC(N)=O)c(C)cc2Cl)cc1 | 12 | 6 | 1 | -3 | 11
Brc1ccc2c(c1)C(C1=NCCN1)c1ccccc1CS2 (stereo not drawn) | 59 | 67* | 66* | 74* | 94*
CCOc1cc(CNc2ccc3c(c2)OCCO3)cc(Br)c1OCC(N)=O | 3 | -7 | -1 | 1 | -1
CN(C)S(=O)(=O)c1cccc(NC(=O)CN2C(=O)C3C4C=CC(C4)C3C2=O)c1 (stereo not drawn) | -22 | 4 | 4 | -1 | -19
COc1ccccc1N(CC(O)Cn1c(C)nc2ccccc21)S(=O)(=O)c1ccccc1 (stereo not drawn) | 9 | 1 | 13 | 5 | -26
CCCc1cc(=O)oc2cc(OCC(=O)Nc3ccc(S(N)(=O)=O)cc3)ccc12 | -5 | -10 | . | . | .
Cc1nc2oc3c(NCc4ccccc4)ncnc3c2c2c1COC(C)(C)C2 | 5 | -3 | 1 | -4 | 0
COc1cccc(N2CCN(c3ncnc4c3[nH]c3ccccc34)CC2C)c1 (stereo not drawn) | -9 | -2 | 10 | 0 | 0
CCOC(=O)c1c(C)[nH]c(C(=O)N/N=C\c2ccccc2O)c1C | -23 | 8 | 1 | 0 | 67*
Cc1ccc(-c2cc(C(=O)N/N=C/c3c(C)nn(-c4ccccc4)c3C)[nH]n2)cc1 | -7 | 4 | 2 | 1 | 95*
Cc1cccc(NC(=S)N=Nc2c(O)[nH]c3ccccc23)c1 | -12 | 38* | 4 | -2 | 45*
SMILES | KLF5 inh | IEC-6 tox | BaF3 tox | Ba/F3 V617F tox | APP transl inh
COc1cccc(N/C(N)=N/c2nc(CSc3ccccn3)cc(=O)[nH]2)c1 | 1 | -9 | 10 | 1 | 89*
Cc1cccc(NC(=O)C2(c3cccs3)CCOCC2)c1 | 11 | -4 | 4 | 0 | 16
O=C(NCC1CCCO1)C(c1ccc(F)cc1)N(Cc1ccc(F)cc1)C(=O)Cn1nnc(-c2cccs2)n1 (stereo not drawn) | -10 | -3 | 3 | -1 | -10
Cc1cccc(CSC(Nc2ccc(F)cc2)=C(C#N)C#N)c1 | -4 | 13 | 7 | 0 | 48*
Cc1ccc(C(=O)Nc2ncc([N+](=O)[O-])s2)cc1 | 87* | 14 | . | . | .
Clc1cnc2nc(SC/C=C/c3ccccc3)[nH]c2c1 | -15 | 2 | -3 | -3 | .
CCCn1c(/C=N/Nc2nc3ccccc3[nH]2)nc2ccccc21 | -119 | -7 | 3 | -2 | 74*
CCc1cc(=O)oc2cc3occ(-c4ccc(OC)c(F)c4)c3cc12 | -32 | 6 | 8 | 2 | 91*
COc1cccc(CNC(=O)c2cc(S(=O)(=O)N3CCOCC3)cn2C)c1 | -17 | 0 | . | . | .
COc1cccc(Nc2nnc(SCc3cc([N+](=O)[O-])cc4c3OCOC4)s2)c1 | 5 | 2 | 4 | 3 | 92*
O=C(O)c1cc(-c2ccccc2)on1 | -11 | 2 | 7 | 4 | 3
COc1ccc(-c2nnc(SCc3nc4ccccc4c(=O)[nH]3)o2)cc1 | -11 | 2 | 53* | 0 | .
CCOC(=O)c1ccccc1NC(=O)CN(c1ccc(OCC)cc1)S(C)(=O)=O | 14 | 0 | 37* | 27* | 52*
Cc1ccc(C(=O)N/C(=C\c2ccc(-c3ccc(Br)cc3)o2)C(=O)NCCCN(C)C)cc1 | -12 | 4 | 60* | 23 | 0
CN(C1=C(N2CCCCC2)C(=O)c2ccccc2C1=O)c1ccccc1 | -2 | -1 | 65* | 26* | -4
O=C(c1ccc(Br)cc1)N1CCC(C(=O)N2CCN(Cc3ccccc3)CC2)CC1 | 4 | 4 | . | . | .
N=c1n(Cc2ccc(Cl)cc2)c2ccccc2n1CC(O)COc1ccccc1 (stereo not drawn) | -3 | -5 | 36* | 12 | -6
Cc1ccc(NC(=O)c2ccccc2)cc1 | -127 | -8 | 4 | 0 | -97
Cc1ccc(C(C)C)c(OCc2ccc(C(=O)N/N=C/c3ccc(O)c(O)c3)cc2)c1 | -28 | 8 | 78* | 39* | 50*
O=C1C2C3C=CC(CC3)C2C(=O)N1c1ccc2c(c1)OCO2 (stereo not drawn) | 3 | -3 | 2 | 0 | 11
Cc1cc(=O)nc2c3ccccc3n(C(C)C(=O)NCCN3CCOCC3)n12 (stereo not drawn) | -30 | -9 | . | . | .
Cc1ccc(OCC(O)Cn2c(=N)n(Cc3ccccc3)c3ccccc32)cc1 (stereo not drawn) | -14 | 9 | 9 | 3 | 8
CCCCCCn1c(NCC)nc2c1c(=O)n(C)c(=O)n2C | -15 | 16 | 59* | 54* | 2
CCN(c1ccccc1)S(=O)(=O)c1ccc(NC(=O)c2ccco2)cc1 | -20 | 0 | 7 | 1 | 3
CC(C)C(=O)NC(c1cccc([N+](=O)[O-])c1)c1c(O)ccc2ccccc12 (stereo not drawn) | -23 | 0 | 0 | -5 | -18
Cc1c(C(C)(C)C)c(C=S)n2ccccc12 | 6 | 5 | 3 | -2 | 70*
COC(=O)c1ccc(NC(=O)CSc2nnc(COc3ccc4c(c3)CCCC4)o2)cc1 | 7 | -6 | 96* | -3 | -3
COc1ccccc1-c1nnc(NC(=O)Cc2ccccc2)o1 | -13 | 1 | . | . | .
Cc1ccc(NC(=O)Nc2cnccn2)cc1 | -96 | -3 | . | . | .
